From ChEMBL document CHEMBL4513216, “Probing the Open Global Health Chemical Diversity Library for Multistage-Active Starting Points for Next-Generation Antimalarials” (ACS Infect Dis, 2020)
In all, about 69,000 compounds went through this assay and about 8,600 (12%) showed an effect of 50% or more. This excerpt belongs to a sample that is enriched for strong results.

These compounds were tested on Plasmodium berghei (assay: Screen against P. berghei liver stage (PbLuc), transformed with Luciferase, at 10uM). Details: tested at 10 uM.
Format: functional, HepG2

Row | SMILES | INHIBITION
1 | Cc1ccccc1CC(=O)N1CC[C@@](O)(CNS(C)(=O)=O)[C@H](O)C1 | 0.301%
2 | COCCNC(=O)Cn1ccc2ccc(F)cc21 | 17.1%
3 | O=C(NCC1(N2CCOCC2)CCSC1)Nc1ccc(F)cc1 (stereo unspecified) | 23.5%
4 | CC(C)Nc1nc(O)cc(C(C)n2ncc3ccccc3c2=O)n1 (stereo unspecified) | 29.9%
5 | CCCc1cnc(C)nc1N1CCC(F)(F)CC1 | -40.6%
6 | CN(CCCC1CCCO1)S(=O)(=O)NCc1ccccc1 (stereo unspecified) | 16.1%
7 | COC[C@@]12CCC[C@@H]1CN(C(=O)COc1ccccc1OC)C2 | 19.5%
8 | CN(C)C1CCC2(CCN(Cc3nccn3C)CC2)c2ccccc21 (stereo unspecified) | 66.3%
9 | c1cc(C2CCCN2CC2CC2)n[nH]1 (stereo unspecified) | -14.2%
10 | Cn1cccc1C(=O)N1CCc2ccc(=O)n(C)c2CC1 | 21.4%
11 | Cc1c(I)cccc1C(=O)NCc1ncc[nH]1 | 57%
12 | CC(C)Nc1ncnc2c1CCN(C(=O)N1CCOCC1)CC2 | 75.4%
13 | O=C(NCCOc1ccc(Cl)cn1)Nc1ccccn1 | -34.8%
14 | COc1cccc(-c2cnc(CNC(C)(C)c3nc(C)cs3)o2)c1 | -16%
15 | Cc1n[nH]c(SCC(=O)N[C@@H](C)C(N)=O)n1 | 4.41%
16 | CC(C)c1nc(CN(C)Cc2cnc(N3CCOCC3)nc2)no1 | 74.7%
17 | Cn1ccc(C(=O)NC2CCC23CCN(Cc2ccc(F)cc2)CC3)c1 (stereo unspecified) | -9.02%
18 | c1cnc(N2CC[C@@H](N3CCOCC3)[C@@H]2Cc2ccncc2)nc1 | 60%
19 | Cc1cc(C[C@@H]2COC[C@H]2NCc2ccc(Br)s2)on1 | 31.8%
20 | CCn1ccnc1CNC1CC(=O)N(CCc2cccc(Cl)c2)C1 (stereo unspecified) | -6.39%
21 | CCCN1C[C@@H]2CC[C@H]1CN(Cc1ccc(-n3cccn3)cc1)C2 | 49.5%
22 | Cc1ccc2c(c1)C(NC(=O)N(C)C)CC21CCN(C)CC1 (stereo unspecified) | -24.1%

Row | SMILES | INHIBITION
23 | O=C(NCCc1ccc(Cl)s1)NCc1nnc2n1CCC2 | 53.8%
24 | CC(C)Oc1ncccc1CNC(=O)c1cnccn1 | 7.12%
25 | Cc1ccc(C(=O)N2CCCC(Nc3ccc(F)cc3)C2)cc1 (stereo unspecified) | 36%
26 | CC(C)C[C@H](N)c1nnc(SCC(N)=O)o1 | -21.4%
27 | Cc1ccc([C@]2(O)CC[C@H]3CN(Cc4cccnc4)C[C@H]32)nc1 | 41.2%
28 | O=C1CSC(C(F)(F)F)c2c(O)nn(C3CCCC3)c2N1 (stereo unspecified) | 13.1%
29 | O=S(=O)(c1ccc(F)c(F)c1)n1cc(Cl)cn1 | 42.1%
30 | CCC1CN(C)c2ccccc2CN1CCn1cncn1 (stereo unspecified) | 40.6%
31 | CC(C)N1CCC(c2ccnc3c(C(=O)N4CCOCC4)ncn23)CC1 | 12.7%
32 | CN1CCN(C(=O)c2cc(C#N)cs2)c2ccccc2C1 | -91.4%
33 | CNC(=O)[C@@H]1C[C@H]2CN(Cc3c(C)noc3C)C[C@H]2N1C(C)C | 83.8%
34 | CN1CCN(CC2(O)CCCN(C(=O)Cc3cccc(O)c3)CC2)CC1 (stereo unspecified) | -2.09%
35 | OC1CCN(c2cnnc3ccccc23)CC1 | 40.2%
36 | CC(C)Oc1ncccc1CNC(=O)N1CCC1 | 54.4%
37 | Cc1cc(CCC(=O)NCc2ncc[nH]2)ccc1Br | 54.8%
38 | COCC1CN(S(=O)(=O)C2CC2)Cc2ncn(CC3CC3)c21 (stereo unspecified) | 51%
39 | CC1CCCN(Cc2ccc(CNC(=O)NCc3ccon3)cc2)C1 (stereo unspecified) | -18.6%
40 | COCC(=O)N1CCC(c2n[nH]c3nccnc23)CC1 | -22.6%
41 | COc1ccccc1OCCN(C)c1cc(C)nc(N)n1 | 26.3%
42 | O=C(c1ccno1)N1CC[C@@H]2O[C@H](COCCN3CCCC3)CC[C@@H]21 | 4.27%
43 | Cc1nc(C2CCCN2C(=O)Cn2cncn2)no1 (stereo unspecified) | -14%
44 | CC(=O)N1CCN(CC(N)=O)CC(COc2ccccc2)C1 (stereo unspecified) | -17.7%

Row | SMILES | INHIBITION
45 | COc1ccc(NC(=O)CSc2nncn2-n2cccc2)c(OC)c1 | 31.6%
46 | Cc1nn(C2CCCC2)c2c1C(c1ccc3c(c1)OCO3)SCC(=O)N2 (stereo unspecified) | 61.6%
47 | NC(=O)CN1CCC(C(=O)NCc2nc(-c3ccc(F)cc3)cs2)CC1 | 55.2%
48 | COCC(C)NCc1ccc2[nH]c(C)c(C)c2c1 (stereo unspecified) | 2.9%
49 | CN(C)CC(=O)N1CCCCC1c1nc(N)ncc1-c1ccccc1 (stereo unspecified) | 12.3%
50 | c1cn2c(n1)CN(Cc1ccsc1)CC(Cn1cncn1)C2 (stereo unspecified) | 49.7%
51 | Cc1nc(C(=O)N[C@H]2COC[C@@H]2N2CCCCC2)cs1 | 11.3%
52 | O=C(CCC1CCCO1)NS(=O)(=O)c1ccc(Cl)cc1 (stereo unspecified) | -11.4%
53 | Cc1ccc(N2CCCC(NCc3ccsc3)C2)nn1 (stereo unspecified) | 5.44%
54 | Cn1cc(CCNC(=O)NCc2nnc3n2CCC3)cn1 | 59.7%
55 | O=C(NCC1(O)CCOCC1)c1ccn(-c2ccccc2F)n1 | -14.9%
56 | CS(=O)(=O)NCc1cn2c(n1)CN(Cc1ccoc1)CC2 | -4.02%
57 | Cc1cc(C(=O)NC(C)c2nnn[nH]2)c2ccc(C)c(C)c2n1 (stereo unspecified) | -11.6%
58 | O=C(Cc1ccc2c(c1)OCCO2)NC1CCCCC1 | -53.2%
59 | CS(=O)(=O)N1CCC(NC(=O)COc2ccc(Cl)c(Cl)c2)CC1 | 27.4%
60 | COc1ccc(-n2cc3nc(N)[nH]cc-3c2=O)cc1 | 28.4%
61 | CN(Cc1n[nH]c2c1CCC2)c1nc(C2CCCC2)nc2c1CNC2 | 26.8%
62 | O=C(c1ccoc1)N1CCC2(CC1)C(=O)N(CC1CC1)c1ccccc12 | 29.7%
63 | CCCNC(=O)C1CCCN(Cc2csc(C(C)(C)C)n2)C1 (stereo unspecified) | -62.8%
64 | CCc1ccc(CN2CCN(CCOC)[C@@H]3CS(=O)(=O)C[C@@H]32)cc1 | 39.4%
65 | COc1ccc(C[C@H]2CN(C(=O)C3CC3)CC[C@H]2OC)cc1 | 11.2%
66 | CC(=O)N1CCC(c2ncc3c(n2)CCN(C(=O)c2ccccc2)C3)C1 (stereo unspecified) | 1.5%
